Inconclusive results are not listed. Activity calls are given as the source filed them. Unless noted, no rule for the calls is given here.
Tests used:
[1] = rapamycin-like changes in RPL19A-GFP expression – cell-based, S. cerevisiae, multiplex flow cytometry, primary screen (AID 1862; in the data active = percent of DMSO control GFP below about 86%;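 also: lower values mimic rapamycin by blocking the RPL19A rise seen in DMSO cells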); details: S. cerevisiae RPL19A-GFP strain, flow cytometry fluorescence, 3 h; at 10 µM; stronger effect = lower value
[2] = TOR pathway GLN3 branch reporter MEP2-GFP changes – S. cerevisiae, multiplex flow cytometry, primary screen (AID 1867;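 active = GFP response, as percent of the DMSO control, above the screen-wide mean plus 3 SD, about 139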;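 also: median GFP channel fluorescence of barcode-gated MEP2-GFP cells measured by flow cytometry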); details: S. cerevisiae MEP2-GFP strain, 3 h, at 10 µM, stronger effect = higher value
[3] = TOR pathway RTG branch CIT2 reporter changes – S. cerevisiae, GFP fusion, multiplex flow cytometry, primary screen (AID 1870;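 active = percent response above a set limit, the screen-wide mean plus 3 SD, cut at about 130% in these data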;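 also: barcoded CIT2-GFP strain pooled with four other GFP strains with rapamycin as positive control; median GFP fluorescence per well over plate mean of DMSO wells so 100% = DMSO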); details: S. cerevisiae CIT2-GFP expression, 3 h, at 10 µM, stronger effect = higher value
[4] = TOR pathway LAP4-GFP level changes – S. cerevisiae, multiplex flow cytometry, primary screen (AID 1873;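 active = GFP signal, as percent of the solvent control, above the screen mean plus 3 SD, about 149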); details: S. cerevisiae LAP4-GFP expression, 3 h, at 10 µM, stronger effect = higher value
[5] = yeast AGP1-GFP level changes, GLN3 branch – cell-based, multiplex flow cytometry, S. cerevisiae, primary screen (AID 1887;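 active = GFP signal above the screen-wide mean plus 3 SD, that is over about 124.5% of the solvent control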;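 also: AGP1-GFP fusion strain of S. cerevisiae within a five-strain barcoded multiplex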); details: 3 h, at 10 µM, stronger effect = higher value
[6] = reduced mouse 2C T cell binding to pMHC/ICAM-1 vesicles – MLPCN validation set, flow cytometry, LFA-1/ICAM-1 modulator project, pilot screen (AID 2523;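 active = response below a set limit, under 55% cells CD8-positive and vesicle-bound, and CD8 cells' 90th-percentile brightness under 279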;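 as to vesicle binding response: mean PE anti-B7-1 fluorescence of CD8+ cells relative to row control; 100% = QL9-loaded vesicles with DMSO vehicle in the same plate row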); details: 2C mouse CD8+ T cells, at 7 µM, stronger effect = lower value; double positive events: measured here: CD8+/vesicle+ event percentage
[7] = target: Integrin beta-1 (Homo sapiens) + Integrin alpha-4 (Homo sapiens) (UniProt P13612+P05556); test: alpha4beta1 integrin LIBS antibody binding reduction – U937 cells, HUTS-21 mAb, flow cytometry, validation set, VLA-4 allosteric modulator project, pilot screen (AID 2674;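 active = inhibition above 50%, about 3 SD of the validation set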;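 also: antibody binding induced by the VLA-4 ligand LDV present at three times its Kd; 0% = LDV ligand with antibody and no compound and 100% = antibody without LDV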); details: HUTS-21 LIBS mAb binding, at 6.7 µM, stronger effect = higher value
Chain of Integrin beta-1 (Homo sapiens) + Integrin alpha-4 (Homo sapiens) (P05556 whole entry, looked up): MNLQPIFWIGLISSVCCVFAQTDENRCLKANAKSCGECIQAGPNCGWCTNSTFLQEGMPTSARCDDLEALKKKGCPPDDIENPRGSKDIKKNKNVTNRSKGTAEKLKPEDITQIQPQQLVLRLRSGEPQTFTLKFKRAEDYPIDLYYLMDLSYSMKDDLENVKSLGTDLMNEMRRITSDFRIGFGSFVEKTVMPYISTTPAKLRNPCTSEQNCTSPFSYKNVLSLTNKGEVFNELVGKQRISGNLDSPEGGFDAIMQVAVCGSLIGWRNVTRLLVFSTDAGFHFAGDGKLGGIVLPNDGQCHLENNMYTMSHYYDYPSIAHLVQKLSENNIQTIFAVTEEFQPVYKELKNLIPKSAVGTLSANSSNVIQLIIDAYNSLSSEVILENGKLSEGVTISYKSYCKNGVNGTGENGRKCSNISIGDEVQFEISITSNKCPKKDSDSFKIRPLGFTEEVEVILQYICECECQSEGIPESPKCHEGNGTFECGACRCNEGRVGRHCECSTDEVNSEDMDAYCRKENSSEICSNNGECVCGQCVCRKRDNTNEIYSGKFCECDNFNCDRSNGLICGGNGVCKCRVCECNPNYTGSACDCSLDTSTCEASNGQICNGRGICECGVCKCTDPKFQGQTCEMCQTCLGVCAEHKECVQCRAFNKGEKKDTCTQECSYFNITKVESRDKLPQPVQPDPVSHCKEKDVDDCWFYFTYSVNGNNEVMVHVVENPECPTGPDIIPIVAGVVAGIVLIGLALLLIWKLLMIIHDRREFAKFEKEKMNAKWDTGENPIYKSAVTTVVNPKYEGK
Chain of Integrin beta-1 (Homo sapiens) + Integrin alpha-4 (Homo sapiens) (P13612 whole entry, looked up): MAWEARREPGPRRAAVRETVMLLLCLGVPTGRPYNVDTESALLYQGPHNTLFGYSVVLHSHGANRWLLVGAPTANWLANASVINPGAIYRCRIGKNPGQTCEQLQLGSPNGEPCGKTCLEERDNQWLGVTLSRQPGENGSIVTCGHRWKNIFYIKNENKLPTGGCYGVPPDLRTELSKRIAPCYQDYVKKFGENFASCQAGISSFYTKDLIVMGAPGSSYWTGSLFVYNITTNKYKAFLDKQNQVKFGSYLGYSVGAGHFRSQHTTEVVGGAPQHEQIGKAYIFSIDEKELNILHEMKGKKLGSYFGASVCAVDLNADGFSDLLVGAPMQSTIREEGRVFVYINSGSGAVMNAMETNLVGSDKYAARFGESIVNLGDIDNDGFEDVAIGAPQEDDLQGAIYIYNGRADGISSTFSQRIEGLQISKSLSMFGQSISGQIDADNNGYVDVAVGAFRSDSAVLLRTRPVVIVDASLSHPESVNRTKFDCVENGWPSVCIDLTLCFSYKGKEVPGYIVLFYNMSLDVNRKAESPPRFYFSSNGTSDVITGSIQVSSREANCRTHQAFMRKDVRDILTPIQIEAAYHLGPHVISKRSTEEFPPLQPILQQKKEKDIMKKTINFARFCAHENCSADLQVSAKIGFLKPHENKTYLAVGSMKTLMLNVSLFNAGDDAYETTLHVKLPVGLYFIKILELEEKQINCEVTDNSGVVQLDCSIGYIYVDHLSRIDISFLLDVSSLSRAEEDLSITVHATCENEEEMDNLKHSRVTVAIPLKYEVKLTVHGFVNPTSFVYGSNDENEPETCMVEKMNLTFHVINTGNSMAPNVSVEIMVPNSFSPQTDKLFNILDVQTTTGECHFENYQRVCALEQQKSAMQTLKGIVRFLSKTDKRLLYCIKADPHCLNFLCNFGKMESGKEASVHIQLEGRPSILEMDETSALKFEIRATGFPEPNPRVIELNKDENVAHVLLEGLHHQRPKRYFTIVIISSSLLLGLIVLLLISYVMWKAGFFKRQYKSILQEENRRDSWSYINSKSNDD

[8] = calorie-restriction mimetic ROS inhibitors, yeast – validation compound set, pilot screen (AID 2706;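 active = superoxide response below 65% of plate, a cut near 3 SD across the whole screen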;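 also: yeast exposed to compound for one week at 30 degrees C before staining; 100% = mean of all compound wells on the same plate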); details: S. cerevisiae aging, superoxide DHE fluorescence; at 10 µM; stronger effect = lower value
[9] = target: Beta-adrenergic receptor kinase 1 (Homo sapiens) (UniProt P25098); test: GRK2 binders displacing RNA aptamer, biochemical, validation, human GRK2, bead flow cytometry (AID 488806;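 active = aptamer binding inhibition above 30%, about 3 SD of noise from non-fluorescent compounds; inactive = inhibition at or below 30%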); details: bead-bound GRK2, FAM-aptamer displacement, at 10 µM, stronger effect = higher value
Chain of Beta-adrenergic receptor kinase 1 (Homo sapiens) (P25098 whole entry, looked up): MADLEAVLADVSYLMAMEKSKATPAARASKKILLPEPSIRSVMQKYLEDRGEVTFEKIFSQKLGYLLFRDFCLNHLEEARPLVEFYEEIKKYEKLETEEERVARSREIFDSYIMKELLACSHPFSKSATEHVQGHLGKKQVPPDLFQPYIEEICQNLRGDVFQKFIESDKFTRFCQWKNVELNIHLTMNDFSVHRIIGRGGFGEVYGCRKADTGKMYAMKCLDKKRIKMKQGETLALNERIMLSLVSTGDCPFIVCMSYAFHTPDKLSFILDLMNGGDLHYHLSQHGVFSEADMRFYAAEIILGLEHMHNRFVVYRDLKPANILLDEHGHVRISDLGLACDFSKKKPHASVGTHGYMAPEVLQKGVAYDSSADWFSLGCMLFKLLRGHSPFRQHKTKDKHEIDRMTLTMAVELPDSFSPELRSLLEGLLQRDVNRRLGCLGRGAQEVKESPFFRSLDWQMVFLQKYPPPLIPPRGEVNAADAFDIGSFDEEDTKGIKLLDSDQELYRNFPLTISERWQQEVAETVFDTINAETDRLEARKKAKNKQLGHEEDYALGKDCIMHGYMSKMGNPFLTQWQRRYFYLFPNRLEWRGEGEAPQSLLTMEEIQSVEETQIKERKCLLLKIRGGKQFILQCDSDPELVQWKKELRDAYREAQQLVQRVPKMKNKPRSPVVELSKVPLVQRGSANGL

[10] = target: Beta-2 adrenergic receptor (Homo sapiens) (UniProt P07550); test: agonist-induced loss of surface beta2AR – cell-based, FAP fluorogen, flow cytometry, validation set, pilot screen (AID 504459;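 active = percent response above 42, roughly 3 SD of non-fluorescent test compounds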;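 also: agonist-driven loss of surface beta2AR via internalization measured by FAP dye flow cytometry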); details: Am2.2-beta2AR cells, at 10 µM, stronger effect = higher value
Chain of Beta-2 adrenergic receptor (Homo sapiens) (P07550 whole entry, looked up): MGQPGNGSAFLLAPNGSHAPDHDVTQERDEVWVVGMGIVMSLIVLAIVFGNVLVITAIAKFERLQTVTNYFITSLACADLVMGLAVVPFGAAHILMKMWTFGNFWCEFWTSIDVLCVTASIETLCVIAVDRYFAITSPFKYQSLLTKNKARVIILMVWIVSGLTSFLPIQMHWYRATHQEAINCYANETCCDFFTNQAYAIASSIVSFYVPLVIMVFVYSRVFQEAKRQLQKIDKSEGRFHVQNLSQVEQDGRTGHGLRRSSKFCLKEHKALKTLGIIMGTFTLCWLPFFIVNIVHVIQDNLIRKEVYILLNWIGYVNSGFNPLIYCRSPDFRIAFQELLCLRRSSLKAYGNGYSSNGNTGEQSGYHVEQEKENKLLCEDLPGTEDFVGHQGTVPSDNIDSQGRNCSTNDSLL

[11] = target: AP-2 complex subunit beta (Homo sapiens) (UniProt P63010); test: beta-arrestin/AP2 interaction blockers – biochemical, validation set, GST-AP2 beads, flow cytometry, pilot screen (AID 504541;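 active = inhibition above 54%, about 3 SD of non-fluorescent compounds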;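 also: AP2 carries R879A mutation and is captured from E. coli lysate; bead-bound FITC arrestin peptide fluorescence measuring arrestin peptide binding to AP2; 0% = DMSO wells and 100% = excess unlabeled arrestin peptide control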); details: FITC arrestin peptide, at 10 µM, stronger effect = higher value
[12] = cytosolic pH regulators acting via V-ATPase – S. cerevisiae, pHLuorin, HTS validation (AID 504600; in the data active = response above about 15%;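 also: plate controls were DMSO for no effect and reference compound for full effect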); details: V-ATPase proton transport, at 10 µM, stronger effect = higher value
[13] = tested on: anti-desmoglein-3 scFv antibody binding to human DSG3; test: blockers of pathogenic pemphigus antibody–desmoglein-3 binding – biochemical, validation compound set, bead-based, flow cytometry, pilot screen (AID 588368;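 active = binding below the plate cutoff, the plate median minus 3 SD, with a reading above zero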;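 also: signal is the median channel fluorescence of bead-bound GFP antibody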); details: Protein G beads, DSG3-Fc, scFv-GFP binding, at 10 µM, stronger effect = lower value
[14] = tested on: Botulinum neurotoxin type F light chain protease (Clostridium botulinum); test: Clostridium botulinum type F light chain protease inhibitors, microsphere substrate cleavage, validation (AID 588459); details: multiplex microsphere protease substrate cleavage assay, flow cytometry; at 10 µM; stronger effect = higher value
[15] = target: Botulinum neurotoxin type A (Clostridium botulinum) (UniProt P0DPI0); test: BoNT/A light chain protease inhibitors, biochemical, multiplex microsphere flow cytometry, validation set (AID 588460); details: at 10 µM, stronger effect = higher value
[16] = target: Lethal factor (Bacillus anthracis) (UniProt P15917); test: Bacillus anthracis lethal factor inhibition, microsphere flow cytometry protease assay, validation at 10 µM (AID 588461); details: multiplex microsphere protease cleavage assay, stronger effect = higher value
Chain of Lethal factor (Bacillus anthracis) (P15917 whole entry, looked up): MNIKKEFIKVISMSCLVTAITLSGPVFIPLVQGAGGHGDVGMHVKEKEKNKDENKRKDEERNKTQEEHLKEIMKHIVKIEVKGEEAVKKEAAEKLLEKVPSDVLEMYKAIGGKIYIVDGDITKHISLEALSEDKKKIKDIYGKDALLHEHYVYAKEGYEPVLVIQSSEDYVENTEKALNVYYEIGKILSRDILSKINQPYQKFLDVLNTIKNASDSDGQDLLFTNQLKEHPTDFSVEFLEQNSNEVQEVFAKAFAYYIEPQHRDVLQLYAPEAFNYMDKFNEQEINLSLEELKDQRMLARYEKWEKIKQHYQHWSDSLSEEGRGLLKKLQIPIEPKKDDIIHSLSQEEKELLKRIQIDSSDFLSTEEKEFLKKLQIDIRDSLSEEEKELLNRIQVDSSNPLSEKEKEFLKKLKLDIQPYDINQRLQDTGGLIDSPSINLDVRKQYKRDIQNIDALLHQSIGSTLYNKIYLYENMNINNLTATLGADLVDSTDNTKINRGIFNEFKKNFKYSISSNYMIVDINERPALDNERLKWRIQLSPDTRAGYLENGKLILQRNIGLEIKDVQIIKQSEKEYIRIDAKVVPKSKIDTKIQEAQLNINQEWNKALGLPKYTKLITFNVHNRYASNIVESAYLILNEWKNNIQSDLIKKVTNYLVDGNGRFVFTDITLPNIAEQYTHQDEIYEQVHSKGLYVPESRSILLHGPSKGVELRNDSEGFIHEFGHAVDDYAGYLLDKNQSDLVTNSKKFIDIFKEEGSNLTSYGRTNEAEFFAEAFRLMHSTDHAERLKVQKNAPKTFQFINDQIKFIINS

[17] = Nile Red efflux blockade in pump-expressing yeast – validation compound set, multiplex, phenotypic, pilot screen (AID 588506;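 active = efflux inhibition above 0.42, the validation set average plus 4 SD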;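 also: Nile Red retained in cells so higher fluorescence means more efflux inhibition; 0 = negative control wells and 1 = enniatin B 25 µM full block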); details: S. cerevisiae pump-expressing triplex, Nile Red efflux flow cytometry; at 10 µM; stronger effect = higher value
[18] = target: ATP-binding cassette sub-family B member 6 (Homo sapiens) (UniProt Q9NP58); test: blockers of ABCB6-driven porphyrin uptake – K562-ABCB6 cells, flow cytometry, validation set, pilot screen (AID 588550;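 active = inhibition above the screen-wide mean plus 3 SD, about 51%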;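 also: 0% = DMSO wells and 100% = benzethonium chloride 70 µM positive control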); details: K562-ABCB6 porphyrin accumulation, 1 h, at 10 µM, stronger effect = higher value
Chain of ATP-binding cassette sub-family B member 6 (Homo sapiens) (Q9NP58 whole entry, looked up): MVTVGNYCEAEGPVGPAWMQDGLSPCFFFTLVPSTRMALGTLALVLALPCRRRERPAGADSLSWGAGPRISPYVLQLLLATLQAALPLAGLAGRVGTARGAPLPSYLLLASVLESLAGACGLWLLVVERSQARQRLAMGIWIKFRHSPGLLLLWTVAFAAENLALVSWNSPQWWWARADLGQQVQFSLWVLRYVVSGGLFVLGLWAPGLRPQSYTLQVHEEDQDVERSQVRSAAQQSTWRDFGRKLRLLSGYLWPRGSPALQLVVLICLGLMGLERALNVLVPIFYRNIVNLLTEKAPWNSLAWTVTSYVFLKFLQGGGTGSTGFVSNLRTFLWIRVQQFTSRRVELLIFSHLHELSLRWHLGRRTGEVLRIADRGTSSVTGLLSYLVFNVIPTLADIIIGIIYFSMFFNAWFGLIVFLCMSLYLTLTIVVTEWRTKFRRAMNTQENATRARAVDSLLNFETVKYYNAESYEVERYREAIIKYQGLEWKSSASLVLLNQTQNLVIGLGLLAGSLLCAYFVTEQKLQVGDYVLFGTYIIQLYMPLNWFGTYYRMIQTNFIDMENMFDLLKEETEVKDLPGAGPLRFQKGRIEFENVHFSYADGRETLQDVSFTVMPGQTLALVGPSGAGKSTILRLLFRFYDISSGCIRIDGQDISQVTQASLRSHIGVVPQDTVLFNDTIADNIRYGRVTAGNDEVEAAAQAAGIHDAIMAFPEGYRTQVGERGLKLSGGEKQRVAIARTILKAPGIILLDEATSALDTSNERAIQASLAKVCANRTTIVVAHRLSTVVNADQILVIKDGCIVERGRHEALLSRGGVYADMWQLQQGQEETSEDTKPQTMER

[19] = AML differentiation inducers, ER-HoxA9 marrow cells – cell-based, GFP/MAC1 double positive, flow cytometry, validation set, primary screen (AID 588685;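 active = differentiation response of at least 50%, scaled between solvent and reference control, from cells with both markers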;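 also: compound exposure lasts four days before antibody staining and flow analysis; 0% = DMSO wells and 100% = 5 µM fulvestrant positive control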); details: stronger effect = higher value

| Compound | percent of DMSO control GFP [1] | GFP response vs DMSO [2] | percent response of DMSO control [3] | GFP response vs DMSO [4] | GFP response, % of DMSO [5] | double positive events [6] [%] | vesicle binding response [6] | inhibition [7] | superoxide response (% of plate) [8] | aptamer binding inhibition [9] | response [10] | inhibition [11] | response [12] | binding (% of control) [13] | inhibition [14] | inhibition [15] | inhibition [16] | efflux inhibition (fraction of control) [17] | inhibition [18] | differentiation response [19] |
| --- | --- | --- | --- | --- | --- | --- | --- | --- | --- | --- | --- | --- | --- | --- | --- | --- | --- | --- | --- | --- |
| COc1ccc(OC)c([C@@H](O)[C@H](C)NC(C)(C)C)c1 | 100% (inactive) | 102% (inactive) | 94.5% (inactive) | 91.5% (inactive) | 88.8% (inactive) | 62 | 157% (inactive) | -6.45% (inactive) | 102% (inactive) | 0% (inactive) | 14.8% (inactive) | -6.97% (inactive) | 0.56% (inactive) | 106% (inactive) | -0.4% (inactive) | -1.1% (inactive) | 1.4% (inactive) | 0.28 (inactive) | 18% (inactive) | -6.03% (inactive) |
| COP(=S)(OC)SCN1C(=O)c2ccccc2C1=O | 90.6% (inactive) | 92.7% (inactive) | 97% (inactive) | 144% (inactive) | 107% (inactive) | 63.5 | 194% (inactive) | 0.59% (inactive) | 97.7% (inactive) | -4% (inactive) | -10.4% (inactive) | -11.6% (inactive) | 6.49% (inactive) | 96.4% (inactive) | -1.7% (inactive) | -0.5% (inactive) | -2.9% (inactive) | -0.09 (inactive) | -1% (inactive) | 3.88% (inactive) |
| C[C@H]1OC[C@@H](C[N+](C)(C)C)O1 | 100% (inactive) | 98.7% (inactive) | 101% (inactive) | 92.6% (inactive) | 96.2% (inactive) | 62.3 | 144% (inactive) | -6.45% (inactive) | 95.3% (inactive) | 3% (inactive) | 2.48% (inactive) | 5.6% (inactive) | 4.51% (inactive) | 102% (inactive) | 0.4% (inactive) | 0.4% (inactive) | 4.6% (inactive) | -0.16 (inactive) | -2% (inactive) | -10.4% (inactive) |
| CCOc1ccc(C2C(C#N)=C(N)Oc3c2c(=O)oc2ccccc32)cc1 (stereo not given) | 104% (inactive) | 99.6% (inactive) | 102% (inactive) | 102% (inactive) | 101% (inactive) | 59.3 | 213% (inactive) | 9.13% (inactive) | 103% (inactive) | 4% (inactive) | -0.19% (inactive) | 22.7% (inactive) | -3.38% (inactive) | 104% (inactive) | -0.4% (inactive) | 0.3% (inactive) | 0.5% (inactive) | -0.13 (inactive) | 5% (inactive) | -23.2% (inactive) |
| CC(C)C[C@H]1C(=O)N2CCCC2[C@]2(O)O[C@](NC(=O)[C@@H]3C=C4c5cccc6[nH]cc(c56)CC4N(C)C3)(C(C)C)C(=O)N12 (stereo not given in full) | 93.5% (inactive) | 116% (inactive) | 96.6% (inactive) | 79.2% (inactive) | 96.6% (inactive) | 61.2 | 108% (inactive) | -162% (inactive) | 94.2% (inactive) | 5% (inactive) | -35.9% (inactive) | 4.91% (inactive) | 3.06% (inactive) | 109% (inactive) | -7% (inactive) | -1.6% (inactive) | -34.6% (inactive) | 0.41 (inactive) | 10% (inactive) | -6.55% (inactive) |
| Cc1cc2c(C(C)C)c(O)c(O)c(C=O)c2c(O)c1-c1c(C)cc2c(C(C)C)c(O)c(O)c(C=O)c2c1O | 107% (inactive) | 103% (inactive) | 97% (inactive) | 130% (inactive) | 112% (inactive) | 63.4 | 161% (inactive) | 11.7% (inactive) | 119% (inactive) | 5% (inactive) | -1.41% (inactive) | 14% (inactive) | 1.35% (inactive) | 64.8% (active) | 2.6% (inactive) | 0.9% (inactive) | -7.5% (inactive) | 0.25 (inactive) | -3% (inactive) | 16.7% (inactive) |
| C#CCN(C)C(C)Cc1ccccc1 (stereo not given) | 100% (inactive) | 108% (inactive) | 104% (inactive) | 88.7% (inactive) | 102% (inactive) | 62.5 | 225% (inactive) | 1.62% (inactive) | 97.6% (inactive) | 3% (inactive) | -1.41% (inactive) | -6.88% (inactive) | 3.03% (inactive) | 97.2% (inactive) | -1% (inactive) | -0.6% (inactive) | 3.9% (inactive) | -0.1 (inactive) | -12% (inactive) | 15.9% (inactive) |
| CN1C2CCC1CC(OC(=O)c1ccc(Cl)cc1)C2 (stereo not given) | 99.9% (inactive) | 98.5% (inactive) | 98.6% (inactive) | 119% (inactive) | 108% (inactive) | 62.2 | 228% (inactive) | 11.9% (inactive) | 99.6% (inactive) | -1% (inactive) | -2.49% (inactive) | -3.16% (inactive) | 2.46% (inactive) | 99.5% (inactive) | 0% (inactive) | -1.9% (inactive) | -2.9% (inactive) | -0.03 (inactive) | 4% (inactive) | -13.6% (inactive) |
| C=C1[C@@H](C)[C@H]2[C@H](Cc3ccccc3)NC(=O)[C@]23OC(=O)/C=C/[C@H](O)CCC[C@@H](C)C/C=C/[C@H]3[C@@H]1O | 106% (inactive) | 102% (inactive) | 106% (inactive) | 114% (inactive) | 119% (inactive) | 62.1 | 205% (inactive) | -2.82% (inactive) | 102% (inactive) | 4% (inactive) | 36.2% (inactive) | -4.43% (inactive) | 0.39% (inactive) | 102% (inactive) | 2% (inactive) | 0.4% (inactive) | -2.5% (inactive) | -0.21 (inactive) | 7% (inactive) | -4% (inactive) |

— PubChem BioAssay
